Results with a measured potency or affinity are listed apart. The source made the active and inactive calls. How the calls were made is not given here.
Experiment: P. falciparum 3D7-ScDHODH growth inhibitors, dose response, SYBR Green, dry powder samples (AID 1159570)
Details: SYBR Green fluorescence; series mostly up to 19.5 µM

outcome, inactive:
Cc1ccccc1-c1ccccc1[C@H]1[C@@H](C#N)N(C(=O)c2ccccc2)[C@@H]1CO
O=C(NC[C@@H]1CC[C@H]2[C@H](CN2Cc2cc(-c3ccccc3)on2)O1)c1ccc2c(c1)OCO2
COc1ccc(S(=O)(=O)Nc2ccc3c(c2)CC(=O)N([C@@H](C)CO)C[C@H](C)[C@H](CN(C)S(=O)(=O)c2ccc(OC)cc2)O3)cc1
C[C@@H]1CN([C@H](C)CO)C(=O)c2cccc(NC(=O)c3ccc(-c4nccs4)cc3)c2O[C@H]1CN(C)Cc1ccc(C(F)(F)F)cc1
COc1cccc(C#Cc2ccc([C@H]3[C@@H](CO)N(C(=O)c4ccccn4)[C@H]3C#N)cc2)c1

From PubChem BioAssay AID1159570 (Broad Institute, 2015)
